Screening results deposited in PubChem by National Center for Advancing Translational Sciences (NCATS).
KB-V1 cytotox = kills drug-selected multidrug resistant KB-V1 cells; 400,000 tested, 3.4% active; KB-V1 MDR cells viability, CellTiter-Glo, 72 h; Potency, µM (top dose mostly 46.1 µM), hits mostly cytotoxic; AID 1347076; note: % is set by controls: 0 for no effect and ±100 for the full control effect; nearly all actives have a fitted effect of over 60% in size
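Cells of the MDR subline KB-V1 are plated, dosed with compound at multiple concentrations, and incubated 72 h at 37 degrees C; CellTiter-Glo is then added and luminescence read after 10 min.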
KB-3-1 cytotox = KB-3-1 parental cell cytotoxicity. KB-3-1 viability, CellTiter-Glo ATP luminescence, 72 h. Potency, µM (doses to about 46.1 µM), hits mostly cytotoxic. 400,000 tested, 1.4% active. AID 1347075; note: % is set by controls: 0 for no effect and ±100 for the full control effect; nearly all actives have a fitted effect of over 60% in size
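Parental KB-3-1 viability, qHTS format: 72 h compound exposure, 37 °C; CellTiter-Glo; media-only wells and DMSO plates as controls; concentration-effect fits on corrected data.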
HT1080 IDH1KD tx = kills HT-1080 cells with IDH1 knockdown | HT-1080 IDH1 knockdown viability, ATP luminescence, 48 h | 360,000 tested, 2% active | Potency, µM (titrated, usually from 46.1 µM), inactives show at the top dose activity, negative = toxicity, actives largely listed as cytotoxic;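 note: 0% = DMSO wells and -100% = cell-free medium wells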
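Cytotoxicity counter-line: IDH1KD HT-1080, 48 h, CellTiter-Glo. Curves classed by r2, magnitude and activity.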
TGFb SMAD3 inh = blocks TGF-b signaling; HepG2 CAGA-GFP TGF-b/SMAD3 reporter, GFP fluorescence, 18 h; TGF-beta stimulated, 500 pg/mL final; Potency, µM (top dose mostly 46.1 µM), for inactives: top-dose activity, negative = inhibition, most hits filed as inhibitors; 410,000 tested, 1.2% active; note: % is set by controls: 0 for no effect and ±100 for the full control effect; nearly all actives have a fitted effect of over 65% in size
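GFP signal (ex488/em500-530) from TGF-beta-stimulated HEPG2 CAGA-GFP cells, 500 pg/mL final, 18 h at 37 degrees C in DMEM plus 1% FBS, normalized to unstimulated and DMSO-stimulated controls.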
HT1080NT lethal = kills 2HG-producing HT-1080-NT fibrosarcoma cells | HT-1080-NT fibrosarcoma viability, CellTiter-Glo ATP luminescence, 48 h | Potency, µM (titrated, usually from 46.1 µM), inactives show at the highest dose activity, negative = less viability, actives largely listed as cytotoxic | 360,000 tested, 1.6% active | AID 686970;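 note: NT is the 2HG producing partner of a matched IDH1 knockdown line; 0% = DMSO-treated cells and -100% = media-only wells without cells; nearly all actives have a fitted effect of over 55% in size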
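Luminescent CellTiter-Glo readout after 48 hours of compound exposure at 37 degrees C defined viability of HT-1080-NT cells. Activity was normalized to DMSO wells and cell-free media wells; concentration-response curves were fitted and assigned curve classes.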
HepG2 tox-1 = HepG2 cytotoxicity, counter-screen for TGF-b inhibitors; AID 588856; 410,000 tested, 0.76% active; Potency, µM (titrated, usually from 46.1 µM), inactives show at the highest dose activity change, negative = cytotoxicity, most hits filed as cytotoxic; HepG2 CAGA-GFP viability, ATP luminescence, 18 h
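HepG2 CAGA-GFP cells (1000/well, DMEM with 1% FBS) received compound, then TGF-beta at 500 pg/mL final, and were incubated 18 hours at 37 degrees C. Viability was read by CellTiter-Glo luminescence. Media-only wells were set as complete cell-killing and DMSO as no toxicity.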
TGFb confirm = TGF-b pathway inhibition, cherry-pick retest; HepG2 CAGA-GFP TGF-b reporter, GFP fluorescence, 18 h; cells stimulated with TGF-beta, 500 pg/mL; Potency, µM (highest dose often 46.1 µM), for the others: top-dose activity, negative = inhibition, most hits filed as inhibitors; shares compounds with TGFb SMAD3 inh; 1,600 tested, 63% active; note: % is set by controls: 0 for no effect and ±100 for the full control effect; nearly all actives have a fitted effect of over 65% in size
HepG2 tox-2 = HepG2 cytotoxicity, TGF-b inhibitor counterscreen | shares compounds with TGFb SMAD3 inh | HepG2 CAGA-GFP viability, ATP luminescence, 18 h; cells stimulated with TGF-beta, 500 pg/mL | Potency, µM (titrated, usually from 46.1 µM), for inactives: top-dose activity, negative = cytotoxicity, usual class: inhibitors | 1,600 tested, 27% active; note: % is set by controls: 0 for no effect and ±100 for the full control effect; nearly all actives have a fitted effect of over 70% in size
TGFb CCL64 inh = TGF-b inhibition, CCL64 orthogonal assay | shares compounds with TGFb SMAD3 inh | CCL64 CAGA-GFP reporter, TGF-b stimulated, GFP fluorescence, 18 h | Potency, µM (series often up to 46.1 µM), without a hit: at the top dose activity, negative = inhibition, hits mostly inhibitors | 1,600 tested, 41% active | AID 720536; note: nearly all actives have a fitted effect of over 65% in size
TGFb COP inh = blocks TGF-b signaling in HepG2 COP reporter. shares compounds with TGFb SMAD3 inh. HepG2 COP-GFP TGF-b reporter, GFP fluorescence, 18 h; cells stimulated by added recombinant TGF-beta. Potency, µM (highest dose often 46.1 µM), for the others: at the highest dose activity, negative = inhibition, most hits filed as inhibitors. 1,600 tested, 3% active. AID 720537; note: nearly all actives have a fitted effect of over 70% in size
* = called active by the depositor; i = inactive; ? = inconclusive; · = not tested or not shown. In the library only some 6.6% were active in any assay of this set; here they are far more common. Calls come from the whole dose curve; as a rule, active = well fitted curve in the direction sought with a large enough effect; inconclusive = small, poorly fitted or top-dose-only effect, or another doubt; inactive = no such curve, though single readings can be large; an effect the other way counts as inactive or inconclusive. Potency is the fitted concentration of half-maximal effect.

SMILES	KB-V1 cytotox	KB-3-1 cytotox	HT1080 IDH1KD tx	TGFb SMAD3 inh	HT1080NT lethal	HepG2 tox-1	TGFb confirm	HepG2 tox-2	TGFb CCL64 inh	TGFb COP inh
COCc1cc(S(=O)c2ccc(Cl)cc2)nc(C)n1 (stereo not drawn)	i	i	?	?	?	-124.5%	?	?	7.31µM*	-15.8%
CCc1ccccc1NC(=S)/N=C(\N)Nc1nc(C)c2cc(C)ccc2n1	6.51µM*	?	-28.7%	?	-9.3%	-2.6%	4.11µM*	-25.9%	?	30.0%
COc1cccc(CNc2nc3cc(-c4ccsc4)sc3c(=O)n2C)c1OC	2.59µM*	9.2µM*	?	?	?	3.0%	?	?	?	19.9%
COc1cccc(/C=N/NC(=O)c2ccncc2)c1OC(=O)c1ccc(Br)cc1	i	i	?	?	?	-35.5%	?	-19.7%	?	8.3%
COc1ccc(-c2cc(C)no2)cc1S(=O)(=O)Nc1cccc(C)c1	i	i	?	4.2%	-18.0%	1.1%	·	·	·	·
COc1cccc(CNc2nc3cc(-c4ccc(C)cc4)sc3c(=O)n2C)c1OC	11.6µM*	?	?	10µM*	-1.4%	-1.4%	2.59µM*	?	11.6µM*	2.7%
CN(Cc1cccnc1)Cc1cn(C)nc1-c1ccc(Oc2ccccc2)cc1	i	i	-20.1%	-13.6%	-22.7%	-24.6%	·	·	·	·
COc1ccc(Cl)cc1NC(=O)c1cc(C)nc2c1c(C)nn2-c1ccccc1	i	i	·	-11.5%	·	1.2%	·	·	·	·
CC(Oc1ccc(F)cc1)C(=O)Nc1ccc2ccccc2c1 (stereo not drawn)	?	i	-22.2%	3.9%	?	-23.3%	·	·	·	·
CCOc1ccc(CCN2C(=S)N([C@@H](Cc3ccc(O)cc3)CN3CCC[C@@H]3CN3C(=S)NC[C@@H]3CC(C)C)C[C@@H]2Cc2ccc(O)cc2)cc1	i	?	20.6µM*	4.47µM*	16.4µM*	-40.1%	8.2µM*	11.6µM*	5.17µM*	88.1%
Cc1ccc(NC(=S)NCCc2c[nH]c3ccccc23)c(C)c1	i	i	6.2%	10µM*	-0.4%	-46.2%	-20.9%	-23.0%	?	20.3%
